Rows were chosen to be rich in hits. Some 1% of all compounds tested hit in one or more screens of this group.
gsp antagonist – antagonists of gsp mutant (McCune-Albright syndrome); gsp-mutant cells, cAMP HTRF, 30 min; Potency, µM (doses to about 76.9 µM), usual class: inhibitors; 340,000 tested, 0.4% active; calls by dose curve; cell line not stated here;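 note: intracellular cAMP measured with PDE inhibitor Ro 20-1724 present during compound exposure; nearly all actives have a fitted effect of over 65% in size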
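HTRF cAMP read-out (cAMP-d2 plus anti-cAMP antibody-K in lysis buffer, 30 min RT). Before lysis, cells are exposed to compounds with […] for 30 min at 37C in DPBS containing Ca/Mg, BSA and Tween 20.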
RXFP1 agonist – activates the human relaxin receptor RXFP1; 370,000 tested, 0.3% active; Q9HBX9; HEK293T-RXFP1 cAMP TR-FRET, 30 min; response scale: percent of porcine relaxin response, buffer zero; AID 2676; Potency, µM (series often up to 57.5 µM), hits mostly activators; note: nearly all actives have a fitted effect of over 60% in size
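HEK293T cells stably expressing RXFP1 were pretreated with the PDE4 inhibitor Ro 20174, exposed to compounds for 30 min at 37C, lysed, and cAMP was read by TR-FRET. Data normalized to buffer (basal) and 29 nM porcine relaxin (100%).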
gsp agonist – activates gsp, the McCune-Albright syndrome mutation | gsp mutant cells, cAMP HTRF, 30 min | Potency, µM (titrated, usually from 76.9 µM), actives largely listed as activators | 340,000 tested, 0.13% active | AID 624287; active = well fitted activation curve with a large enough effect; inconclusive = small, poorly fitted or top-dose-only effect, or another doubt; inactive = no such curve, though single readings can be large or run the other way; cell line not stated here;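 note: phosphodiesterase inhibitor Ro 20-1724 added with compounds to block cAMP breakdown; nearly all actives have a fitted effect of over 60% in size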
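Cells in DMEM/10% FBS with G418 were pretreated with compounds in DMSO plus […] (300 uM stock) for 30 min at 37C. cAMP was measured by HTRF (cAMP-d2 plus anti-cAMP antibody-K) after 30 min at room temperature.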
RXFP1 antag – antagonists of human relaxin receptor RXFP1; 350,000 tested, 0.59% active; AID 1259400; HEK293-RXFP1, relaxin-stimulated cAMP HTRF, 30 min; hits give low values; activity change, negative = inhibition, % at 57.5 µM;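 active = activity change of -60% or lower, but not beyond a set lower limit; inconclusive = change between -60% and -40%, or beyond the set limit; inactive = change above -40%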
PTHR1 ag – agonists of human PTHR1 parathyroid hormone receptor. AID 743266. 410,000 tested, 0.075% active. Potency, µM (series often up to 115 µM), usual class: activators. HEK293 GP2 PTHR1 cells, GloSensor cAMP luminescence, 1 h. Q03431; note: nearly all actives have a fitted effect of over 55% in size
Target sequence (Q03431 whole entry, looked up): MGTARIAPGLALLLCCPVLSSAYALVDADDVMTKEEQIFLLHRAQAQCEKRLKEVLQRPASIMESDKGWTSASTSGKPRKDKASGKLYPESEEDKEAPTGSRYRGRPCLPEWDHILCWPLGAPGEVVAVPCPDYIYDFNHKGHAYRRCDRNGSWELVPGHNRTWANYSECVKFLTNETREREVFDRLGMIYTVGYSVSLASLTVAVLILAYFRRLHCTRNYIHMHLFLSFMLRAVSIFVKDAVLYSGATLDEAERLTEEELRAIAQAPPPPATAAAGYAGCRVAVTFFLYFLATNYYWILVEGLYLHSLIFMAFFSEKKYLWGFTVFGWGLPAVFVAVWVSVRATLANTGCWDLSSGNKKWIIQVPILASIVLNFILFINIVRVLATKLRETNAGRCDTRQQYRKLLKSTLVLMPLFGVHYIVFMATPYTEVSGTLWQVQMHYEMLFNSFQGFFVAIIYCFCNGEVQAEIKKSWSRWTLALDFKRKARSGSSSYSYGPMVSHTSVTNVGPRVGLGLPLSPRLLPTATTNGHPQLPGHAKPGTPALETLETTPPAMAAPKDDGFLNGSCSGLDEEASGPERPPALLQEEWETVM
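HEK-293-derived GP2 cells expressing PTHR1 and a GloSensor cAMP reporter, 3,000/well, plated overnight, given luciferin plus IBMX (each 0.5 mM as added) for 1 h at 37 °C, then compound for 1 h at 37 °C. Luminescence was read after 15 min at room temperature.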
A number is an active result; i = inactive; ? = inconclusive; nt = no result shown; [ ] = remark or other dose. Unless noted, calls come from the whole dose curve; as a rule, active = well fitted curve in the direction sought with a large enough effect; inconclusive = small, poorly fitted or top-dose-only effect, or another doubt; inactive = no such curve, though single readings can be large; an effect the other way counts as inactive or inconclusive.

SMILES	gsp antagonist	RXFP1 agonist	gsp agonist	RXFP1 antag	PTHR1 ag
COC(=O)c1ccc2c(=O)n(CCCN3CCOCC3)c(=S)[nH]c2c1	i	i	i	i	i
Cc1ccc(Cn2cc(SCC(=O)Nc3nccs3)c3ccccc32)cc1	i	i	i	i	i
COCCCn1c(=S)[nH]c2sc3c(c2c1=O)CCCS3	i	16µM	i[15.4 µM]	i	i
CCN(CC)S(=O)(=O)c1ccc2c(c1)N(CC(=O)Nc1c(C)cccc1C)C(=O)CO2	nt	i	nt	i	i
CCCCNC(=O)c1ccc2c(=O)n(CCCOCC)c(=S)[nH]c2c1	i	i	i	i	i
CCN(CC)S(=O)(=O)c1ccc2c(c1)N(CC(=O)NCc1ccccn1)C(=O)CO2	i	25µM	?	i	i
CCOC(=O)N1CCN(C(=O)c2cc(COc3ccc4ncccc4c3)on2)CC1	?	i	i	i	i
COc1ccc(OC)c(C2CC(=O)Nc3c2c(=O)n(C)c2ncnn32)c1 (centres undefined)	nt	i	nt	nt	i
NC(=O)c1ccsc1NC(=O)COC(=O)/C=C/c1ccc([N+](=O)[O-])cc1	i	i	i[15.4 µM]	i	i
COc1ccc(-c2nnc(NC(=O)c3ccc(S(=O)(=O)N4CCCc5ccccc54)cc3)o2)cc1	?	i	i	-65	i
C=CCOc1cccc(C2C(C(=O)c3ccco3)=C(O)C(=O)N2Cc2cccnc2)c1 (centres undefined)	i	i	i[15.4 µM]	i	i
Cc1nn(-c2ccccc2)c(C)c1NC(=O)COc1ccccc1C#N	nt	nt	i	i	i
COc1cccc(-c2nc(C(=O)NCC3CCCO3)cc3c2[nH]c2ccccc23)c1 (centres undefined)	13µM	i	nt	nt	i
COc1ccc(CNC(=O)c2c3c(nc4ccccc24)C(=O)N(C2CCCCC2)C3)cc1	nt	i	nt	i	i
Cc1ccc(NC(=O)C2=C(c3ccccc3)S(=O)(=O)CCS2(=O)=O)cc1	28µM	i	i[15.4 µM]	?	i
CCOc1ccccc1NS(=O)(=O)c1cnc(N)nc1	nt	i	nt	i	i
COc1cc(CCC(=O)Nc2ccc(Br)c(C(F)(F)F)c2)cc(OC)c1OC	28µM	i	i[15.4 µM]	i	i
CCCN(Cc1cccs1)C(=O)Nc1ccc(Br)c(C)c1	nt	i	nt	i	i
COc1cc2[nH]c(=S)n(CCCN3CCOCC3)c(=O)c2cc1OC	i	i	i	-68	?
CC(=O)Nc1ccc(S(=O)(=O)N2CCC(n3c(C)nc4cccnc43)CC2)cc1	nt	i	nt	i	i
CC1CCN(C(=O)C2CCCCN2S(=O)(=O)c2cccc([N+](=O)[O-])c2)CC1 (centres undefined)	50µM	i	i	i	i
CC(C)CNC(=O)CSc1nnc(-c2cccc(S(=O)(=O)N3CCCCC3)c2)o1	i	i	i	i	i
Cc1ccc(NC(=O)COc2ccc(N(C)C(=O)C(C)(C)C)cc2)cc1S(=O)(=O)N1CCCCC1	35µM	nt	i	i	i
O=C(NC(Nc1nc2ccc([N+](=O)[O-])cc2s1)(C(F)(F)F)C(F)(F)F)c1cccnc1	35µM	i	?	i	i
CN1CC(=O)N(CC(=O)N2N=C(c3ccc(Cl)cc3)CC2c2ccco2)C1=O (centres undefined)	i	i	i[15.4 µM]	i	i
SMILES	gsp antagonist	RXFP1 agonist	gsp agonist	RXFP1 antag	PTHR1 ag
COc1ccccc1C1CCCN1Cc1nc(-c2ccc(C)s2)oc1C (centres undefined)	i	i	i[15.4 µM]	-65	i
CC1=C(C(N)=O)C(c2cccc(C)c2)n2nc(-c3ccc(Cl)cc3)nc2N1 (centres undefined)	nt	i	nt	-62	i
COc1cccc(S(=O)(=O)NCc2ccc(C(=O)Nc3ccc(Cl)c(Cl)c3)cc2)c1	i	i	i	i	i
CCCC(=O)NC(c1ccc(Cl)cc1)c1ccc2cccnc2c1O (centres undefined)	i	i	i	i	i
CC(=O)Nc1cc2c3c(c1)CC(=O)N3CCC2	50µM	i	i	i	i
CCc1ccc(NC(=O)N2CC(C)Oc3ccc(C)cc32)cc1 (centres undefined)	nt	i	nt	-62	i
CCC(C(=O)OC)n1cnc2c(cnn2-c2ccc(F)cc2)c1=O (centres undefined)	nt	i	nt	i	i
CCOc1ccc(NC(=O)CSc2nccn2C2CCCC2)cc1	nt	i	nt	i	i
O=C1S/C(=C\C=C\c2ccco2)C(=O)N1c1ccc(O)cc1	?	i	i	-63	i
Cc1nn(-c2ccccc2)c(C)c1NC(=O)COc1ccc2ccccc2c1	16µM	i	i	?	i
CC1=CC(=O)C(C(C)C)=C/C1=N/OS(=O)(=O)c1ccccc1	i	i	i	?	i
COCCNC(=O)C(OC(=O)c1nsc(Cl)c1Cl)C(C)C (centres undefined)	i	17.8µM	?	i	i
OCCCNCc1ccc(N(c2ccccc2)c2ccccc2)cc1	i	i	?	-69	i
CCC(Sc1nncn2c1cc1oc(C)cc12)C(=O)Nc1ccc(F)cc1 (centres undefined)	nt	i	nt	i	i
COCC(C)NC(=O)CSc1nnc(-c2cccc(S(=O)(=O)N3CCCCC3)c2)o1 (centres undefined)	11µM	i	i[15.4 µM]	i	i
Cc1nnc(N2C(=O)c3oc4ccccc4c(=O)c3C2c2ccc(Cl)cc2)s1 (centres undefined)	nt	i	nt	i	i
O=C(O)c1c(O)c(-c2ccccc2)nc2ccccc12	nt	nt	nt	i	nt
O=C(CCn1nnc2ccccc21)Nc1nnc(COc2ccccc2F)s1	i	i	i	i	i
OC[C@H]1O[C@@H](n2cnc3c(=S)nc[nH]c32)[C@H](O)[C@@H]1O	nt	nt	nt	i	nt
CCC(CN)=C(c1ccccc1)c1ccccc1	nt	nt	nt	i	nt
O=C(Nc1ccc(Br)cc1)c1ccc(F)c(S(=O)(=O)N2CCc3ccccc32)c1	nt	i	nt	i	i
CC(C)c1ccc(NC(=O)c2csnn2)cc1	i	i	i	i	i
COc1ccc(Br)cc1CN(C)CC(O)COc1ccc(Br)cc1 (centres undefined)	i	i	i[15.4 µM]	-64	i
CCOC(=O)N1CCN(C(=O)CSCC(=O)Nc2nc(-c3ccc(OC)cc3)cs2)CC1	28µM	i	i	i	i
Cc1ccc(S(=O)(=O)N(C(=O)c2ccco2)c2cc3sc(=O)oc3c3ccccc23)cc1	i	i	i	-79	i
SMILES	gsp antagonist	RXFP1 agonist	gsp agonist	RXFP1 antag	PTHR1 ag
CCN1CCCC1CNC(=O)c1ccc2c(c1)N(Cc1ccccc1F)C(=O)c1ccccc1S2(=O)=O (centres undefined)	i	i	?	-100	i
COc1cccc(N2CCN(C(=O)CCCCCn3c(=S)[nH]c4cc5c(cc4c3=O)OCO5)CC2)c1	i	?	i	?	i
CC1(C)Cc2c(sc3nc(-c4cccs4)n(N)c(=O)c23)CO1	31.6µM	i	i	i	i
C/C(=C1\CCOC(=O)S1)N(C=O)Cc1cnc(C)nc1N	nt	nt	nt	i	nt
O=C(Nc1ccc(F)cc1)c1ccc2c(=O)n(CC3CCCO3)c(=S)[nH]c2c1 (centres undefined)	?	i	?	-68	i
COc1cc(C(C)=O)ccc1OCC(=O)Nc1ccc(C)c(S(=O)(=O)N2CCCCCC2)c1	32µM	i	i	i	i
O=S(=O)(c1ccc(Br)cc1)c1nnn2c1nc(NCc1cccs1)c1sccc12	nt	?	nt	i	i
COc1cccc(CNC(=O)CCc2c(C)c3cc4c(C)coc4cc3oc2=O)c1	nt	i	nt	i	i
Cc1cc(C(=O)COC(=O)c2ccc(O)cc2O)c(C)n1-c1ccccc1	?	i	i	-87	i

Compound activity from PubChem.
